# Test results taken from PubChem BioAssay (NCI).
# The panel holds about 83,000 compounds, 20% with a hit somewhere; the sample as a whole holds those more often.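 Cells were grown in 96-well plates and exposed to the test compound at a single concentration for 48 hours; results are reported as percent growth, with values below 10 considered active.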 The source made the active and inactive calls.
# System: SK-MEL-5 melanoma
# Experiment: NCI-60 one-dose screen, 48 h (100 = growth as untreated, 0 = no growth, -100 = all killed)
# Conditions: 10 µM unless noted
row,SMILES,growth
1,CC[C@]12C=CCN3CC[C@@]4(c5cc([C@H]6CCC(=O)N6)c(OC)cc5N(C)[C@H]4[C@@](O)(C(=O)OC)[C@@H]1OC(C)=O)[C@@H]32,99.8% [2.5 µM] (inactive)
2,NC1=C(C/C(N)=N\O)C(c2ccccc2Cl)c2c(ccc3ccccc23)O1 (stereo unspecified),86.8% (inactive)
3,Cn1cccc1/C=C1/SC(=S)N(CCc2ccc(O)cc2)C1=O,44.2% (inactive)

# System: UACC-62 melanoma
# Experiment: as above
# Conditions: 10 µM unless noted
row,SMILES,growth
1,COc1ccc(/C(=C\c2ccc3c(c2)OCO3)C(=O)Nc2nc3ccccc3s2)cc1OC,97.8% (inactive)
2,O=C1c2cccc3cccc(c23)C(=O)N1CC#Cc1ccc2c3c(cccc13)C(=O)N(CCO)C2=O,93.1% (inactive)
3,CC(CNc1nc(Nc2ccc(Cl)c(Cl)c2)nc(C(Cl)(Cl)Cl)n1)N(C)C (stereo unspecified),-4.78% (active)
4,Oc1cc(/C=C/c2nc(N3CCOCC3)c3cc(Cl)c(Cl)cc3n2)cc(O)c1O,98.8% (inactive)
5,CC(C)(C)c1[nH]nc2c1C(c1cc3ccccc3[nH]c1=O)Nc1cc(C(=O)OCc3ccccc3)ccc1N2 (stereo unspecified),49.1% (inactive)
6,O=C1/C(=C\C(Cl)=C/c2ccc([N+](=O)[O-])cc2)SC(=S)N1CCc1ccc(O)cc1,-30.8% (active)
7,O=c1c(CNc2ccc(S(=O)(=O)Nc3ncccn3)cc2)coc2ccccc12,89.8% (inactive)
8,COc1cc2nc(Cl)nc(Nc3cccc(C(=O)/C=C/c4ccc(F)cc4)c3)c2cc1OC,51.5% (inactive)
9,CN1CCN(CCOc2ccc(-c3cnc4c(-c5ccccc5F)cnn4c3)cc2)CC1,-10.7% (active)
10,CN(C)CCCC1(c2ccc(F)cc2)OCc2cc(-c3ccc(C(F)(F)F)nc3)ccc21 (stereo unspecified),86.1% (inactive)
11,Cn1cc(-c2nc(-c3c[nH]c4ncccc34)cs2)c2cc(Cl)ccc21,64.3% (inactive)
12,NCCNc1nc(-c2ccccc2)nc2nc(-c3ccccc3)oc12,99.9% (inactive)
13,CCCCN1CCCCn2c1nc1c2c(=O)n(C)c(=O)n1C,101% (inactive)
14,CCc1nnc(NC(=O)c2ccoc2COc2ccccc2)s1,34.8% (inactive)
15,CC1(C)C(=O)/C(=C\c2cccnc2)C[C@]2(C)[C@H]3CC[C@@H]4[C@@H](C(=O)/C=C/c5ccncc5)CC[C@@]4(C)[C@]3(C)CC[C@@H]12,-26.7% (active)
16,N#C/C(=C\c1ccc(-c2ccc(Br)cc2)o1)c1nc(-c2ccco2)cs1,81% (inactive)
17,NC1=C(C/C(N)=N\O)C(c2ccccc2Cl)c2c(ccc3ccccc23)O1 (stereo unspecified),52.2% (inactive)
18,Cn1cccc1/C=C1/SC(=S)N(CCc2ccc(O)cc2)C1=O,24.9% (inactive)
